The antibiotic and cytotoxicity screens of Wong et al. (2023)
The whole screen tested about 39,000 compounds, of which about 3,300 (8.5%) were called active. The sample holds actives, similar compounds and a random draw of the others, so the mix is not that of the screen.

Tested on: HepG2
Assay: cytotoxicity call (relative viability < 0.9)
Conditions: 10 µM

Row | Compound | cytotoxicity call
1 | C[C@H](CO)N1C[C@H](C)[C@@H](CN(C)S(=O)(=O)c2ccc(Cl)cc2)OCCCC[C@H](C)Oc2ccc(NC(=O)Nc3ccccc3)cc2C1=O | inactive
2 | COc1ccc(CN(C)C[C@@H]2OCCCC[C@@H](C)Oc3ccc(NC(=O)Nc4ccc(C(F)(F)F)cc4)cc3C(=O)N([C@@H](C)CO)C[C@H]2C)cc1 | active
3 | COc1ccc2c3c([nH]c2c1)[C@H](CO)N(C[C@]13CCN(CC1)C(=O)c1ccccc1F)C(=O)Nc1ccccc1F | inactive
4 | COc1ccc(S(=O)(=O)Nc2ccc3c(c2)C(=O)N([C@H](C)CO)C[C@@H](C)[C@H](CN(C)Cc2ccc(C(F)(F)F)cc2)OCCCC[C@@H](C)O3)cc1 | active
5 | C[C@H](CO)N1C[C@H](C)[C@H](CN(C)Cc2ccc(C(F)(F)F)cc2)OCCCC[C@H](C)Oc2ccc(NS(=O)(=O)c3cn(C)cn3)cc2C1=O | inactive
6 | CN[C@H]1[C@@H](O[C@H]2[C@@H](O[C@H]3[C@@H](O)[C@@H](O)[C@@H](NC(=N)N)[C@@H](O)[C@@H]3NC(=N)N)O[C@@H](C)[C@@]2(O)C=O)O[C@@H](CO)[C@@H](O)[C@@H]1O.CN[C@H]1[C@@H](O[C@H]2[C@@H](O[C@H]3[C@@H](O)[C@@H](O)[C@@H](NC(=N)N)[C@@H](O)[C@@H]3NC(=N)N)O[C@@H](C)[C@@]2(O)C=O)O[C@@H](CO)[C@@H](O)[C@@H]1O.O=S(=O)(O)O.O=S(=O)(O)O.O=S(=O)(O)O | inactive
7 | Cc1ccc(NC(=O)Nc2cc(C(F)(F)F)ccc2F)cc1Nc1ccc2c(c1)NC(=O)/C2=C\c1ccc[nH]1 | active
8 | Cc1ccc(S(=O)(=O)Oc2ccc(/N=N/c3ccc(-c4ccc(/N=N/c5c(O)ccc6cc(S(=O)(=O)O)cc(S(=O)(=O)O)c56)c(C)c4)cc3C)cc2)cc1 | inactive
9 | C[C@@H]1CN([C@@H](C)CO)C(=O)c2cc(NC(=O)Nc3ccc(F)cc3)ccc2O[C@@H](C)CCCCO[C@@H]1CN(C)C(=O)c1ccccc1 | inactive
10 | CC(=O)N[C@@H](CC(C)C)C(=O)O [listing 2 of 2 here] | inactive
11 | C[C@@H]1CN([C@@H](C)CO)C(=O)Cc2cc(NC(=O)Nc3ccc(C(F)(F)F)cc3)ccc2O[C@H]1CN(C)Cc1ccc(C(F)(F)F)cc1 | active
12 | N#Cc1ccccc1C#CCO | inactive
13 | Cc1noc(C)c1NC(=O)N(C)C[C@H]1OCCCC[C@H](C)Oc2ccc(NC(=O)CCC(F)(F)F)cc2C(=O)N([C@H](C)CO)C[C@@H]1C | inactive
14 | CC(=O)N[C@@H](CC(C)C)C(=O)O [listing 1 of 2 here] | inactive
15 | Cc1noc(C)c1S(=O)(=O)Nc1ccc2c(c1)C(=O)N([C@@H](C)CO)C[C@H](C)[C@H](CN(C)C(=O)Nc1cccc3ccccc13)OCCCC[C@H](C)O2 | inactive
16 | c1ccc(Oc2nnc(-c3ccccc3)c3ccccc23)cc1 | inactive
17 | C[C@H]1CCCCO[C@H](CN(C)S(=O)(=O)c2ccc(Cl)cc2)[C@@H](C)CN([C@@H](C)CO)C(=O)c2cc(NC(=O)C3CCCCC3)ccc2O1 | inactive
18 | C[C@@H]1CN([C@H](C)CO)C(=O)Cc2cc(NS(=O)(=O)c3cccs3)ccc2O[C@H]1CN(C)C(=O)Nc1cccc2ccccc12 | inactive
19 | C[C@@H]1CCCCO[C@H](CN(C)C(=O)NC2CCCCC2)[C@@H](C)CN([C@@H](C)CO)C(=O)c2cc(NS(=O)(=O)c3cccs3)ccc2O1 | inactive
20 | Cc1ccc(CN)s1 | inactive
21 | C[C@@H]1CCCCO[C@H](CN(C)Cc2ccc(C(F)(F)F)cc2)[C@H](C)CN([C@@H](C)CO)C(=O)c2cc(NC(=O)Nc3ccc(C(F)(F)F)cc3)ccc2O1 | active
22 | C[C@@H]1CCCCO[C@@H](CN(C)Cc2ccc(Cl)c(Cl)c2)[C@@H](C)CN([C@H](C)CO)C(=O)c2cc(NC(=O)Nc3ccc(F)cc3)ccc2O1 | inactive
23 | C[C@H](CO)N1C[C@H](C)[C@H](CN(C)C(=O)CN(C)C)Oc2ncc(C#CC(C)(C)O)cc2C1=O | inactive
24 | CC(C)Oc1oc(C(=O)NC2CCCCC2)c(-c2ccc(Cl)cc2)c1S(=O)(=O)c1ccc(Cl)cc1 | inactive
25 | C[C@H]1CN([C@@H](C)CO)C(=O)c2cc(NC(=O)Cn3cnnn3)ccc2O[C@@H]1CN(C)S(C)(=O)=O | inactive
26 | CO[C@@H]1CN(C)C(=O)c2cc(NC(=O)CC(F)(F)F)ccc2OC[C@@H](C)N(S(=O)(=O)c2cn(C)cn2)C[C@@H]1C | inactive
